This note sets out measurements from PubChem BioAssay (NCATS).

Inconclusive results are not listed. Entries that show only a call come without a potency. Active and inactive are the calls of the source. Calls follow the shape of the dose curve; as a rule, active = well fitted inhibition curve with a large enough effect; inconclusive = small, poorly fitted or top-dose-only effect; inactive = no such curve, though single readings can be large or run the other way.

In this experiment the target is Cytochrome P450 3A7 (Homo sapiens) (UniProt P24462). Briefly: Cytochrome P450 family 3 subfamily A member 7 (CYP3A7) small molecule antagonists: luciferase biochemical qHTS assay (AID 1963596). Also: nearly all actives have a fitted effect of over 40% in size. Summed up:
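In this luminescent screen, enzyme and proluciferin substrate meet test compound for 10 min before NADPH regeneration solution drives a 1 h room-temperature reaction; detection reagent halts turnover and luminescence is read 20 min later.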

Chain of Cytochrome P450 3A7 (Homo sapiens) (P24462 whole entry, looked up): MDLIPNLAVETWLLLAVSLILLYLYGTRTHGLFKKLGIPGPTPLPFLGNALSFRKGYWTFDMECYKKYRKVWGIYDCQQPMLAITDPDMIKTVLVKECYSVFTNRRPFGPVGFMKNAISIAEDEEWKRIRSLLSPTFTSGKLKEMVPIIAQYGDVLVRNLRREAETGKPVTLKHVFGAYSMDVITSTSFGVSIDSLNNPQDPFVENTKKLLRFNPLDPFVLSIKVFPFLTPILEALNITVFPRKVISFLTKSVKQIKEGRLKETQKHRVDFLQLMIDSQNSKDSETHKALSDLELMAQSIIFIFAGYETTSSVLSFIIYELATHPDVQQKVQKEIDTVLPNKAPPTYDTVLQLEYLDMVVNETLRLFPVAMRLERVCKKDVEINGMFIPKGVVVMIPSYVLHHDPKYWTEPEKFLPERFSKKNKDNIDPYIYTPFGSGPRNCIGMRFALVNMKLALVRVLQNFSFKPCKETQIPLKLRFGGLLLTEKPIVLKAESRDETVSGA

As for `COc1ccc2cc(Br)ccc2c1`, the Potency result is “inactive”. Under `COC(C(=O)N1Cc2[nH]nc(NC(=O)c3ccc(N4CCN(C)CC4)cc3)c2C1)c1ccccc1` (stereo not given) stands “inactive”; under `CC1=CC(O)=NS(=O)(=O)O1`, “inactive”; under `CCCCCCCCCCCCCCCCNc1ccc(C(=O)O)cc1`, “inactive”. For `CCC(=O)O`, the Potency entry is “inactive”. For the compound `Cc1noc(=O)c2ccc(NC(=O)C(O)(CC(C)(C)c3cccc4c3OCC4)C(F)(F)F)cc12` (stereo not given), the Potency result was “inactive”. The entry for `Cc1ncc(C[n+]2csc(CCO)c2C)c(N)n1` is “inactive”; for `CNC(=O)COC(=O)N1CCC(CCc2ccc(Cl)cc2)CC1` it is “inactive”; for `COc1cc(C(=O)NC(c2ccc(Cl)cc2)c2cc(Cl)c3cccnc3c2O)cc(OC)c1OC` (stereo not given) it is “inactive”. `CC(C)[C@H](N)C(=O)O`: the Potency entry is “inactive”. Under `Cc1cccc(NC(=O)Cn2c(=O)n(Cc3ccc(C(=O)NCc4ccc5c(c4)OCO5)cc3)c(=O)c3ccccc32)c1` stands “inactive”; under `O=S(=O)(O)Oc1ccc(C(c2ccc(OS(=O)(=O)O)cc2)c2ccccn2)cc1`, “inactive”; under `CCOC(=O)C1=C(O)c2ccccc2S(=O)(=O)N1C`, “inactive”. The entry for `CCCCCCOC(=O)c1cccnc1` is “inactive”. The entry for `OC[C@H]1O[C@@H]2O[C@H]3[C@H](O)[C@@H](O)[C@@H](O[C@H]4[C@H](O)[C@@H](O)[C@@H](O[C@H]5[C@H](O)[C@@H](O)[C@@H](O[C@H]6[C@H](O)[C@@H](O)[C@@H](O[C@H]7[C@H](O)[C@@H](O)[C@@H](O[C@H]1[C@H](O)[C@@H]2O)O[C@@H]7CO)O[C@@H]6CO)O[C@@H]5CO)O[C@@H]4CO)O[C@@H]3CO` is “inactive”.
